# From the supplement of paper PMC11732987, “Enantioselective OTUD7B fragment discovery through chemoproteomics screening and high-throughput optimisation” (Communications Chemistry, 2025)
# Unmarked numbers belong to inactive results.
# Tests used:
# Experiment in all cases: log2 ratio of Biotin-Ahx-Ub-VS probe labelling (fragment/DMSO); higher = less target engagement (more negative = stronger competition), active = hit call of the paper (q ≤ 0.05, log2 ratio ≤ -1)
# Conditions in all cases: compound concentration: 200 uM; treatment time: 3 h
# [1] = molecular target: T1, USP19 (UniProt O94966)
# T1 sequence (whole entry): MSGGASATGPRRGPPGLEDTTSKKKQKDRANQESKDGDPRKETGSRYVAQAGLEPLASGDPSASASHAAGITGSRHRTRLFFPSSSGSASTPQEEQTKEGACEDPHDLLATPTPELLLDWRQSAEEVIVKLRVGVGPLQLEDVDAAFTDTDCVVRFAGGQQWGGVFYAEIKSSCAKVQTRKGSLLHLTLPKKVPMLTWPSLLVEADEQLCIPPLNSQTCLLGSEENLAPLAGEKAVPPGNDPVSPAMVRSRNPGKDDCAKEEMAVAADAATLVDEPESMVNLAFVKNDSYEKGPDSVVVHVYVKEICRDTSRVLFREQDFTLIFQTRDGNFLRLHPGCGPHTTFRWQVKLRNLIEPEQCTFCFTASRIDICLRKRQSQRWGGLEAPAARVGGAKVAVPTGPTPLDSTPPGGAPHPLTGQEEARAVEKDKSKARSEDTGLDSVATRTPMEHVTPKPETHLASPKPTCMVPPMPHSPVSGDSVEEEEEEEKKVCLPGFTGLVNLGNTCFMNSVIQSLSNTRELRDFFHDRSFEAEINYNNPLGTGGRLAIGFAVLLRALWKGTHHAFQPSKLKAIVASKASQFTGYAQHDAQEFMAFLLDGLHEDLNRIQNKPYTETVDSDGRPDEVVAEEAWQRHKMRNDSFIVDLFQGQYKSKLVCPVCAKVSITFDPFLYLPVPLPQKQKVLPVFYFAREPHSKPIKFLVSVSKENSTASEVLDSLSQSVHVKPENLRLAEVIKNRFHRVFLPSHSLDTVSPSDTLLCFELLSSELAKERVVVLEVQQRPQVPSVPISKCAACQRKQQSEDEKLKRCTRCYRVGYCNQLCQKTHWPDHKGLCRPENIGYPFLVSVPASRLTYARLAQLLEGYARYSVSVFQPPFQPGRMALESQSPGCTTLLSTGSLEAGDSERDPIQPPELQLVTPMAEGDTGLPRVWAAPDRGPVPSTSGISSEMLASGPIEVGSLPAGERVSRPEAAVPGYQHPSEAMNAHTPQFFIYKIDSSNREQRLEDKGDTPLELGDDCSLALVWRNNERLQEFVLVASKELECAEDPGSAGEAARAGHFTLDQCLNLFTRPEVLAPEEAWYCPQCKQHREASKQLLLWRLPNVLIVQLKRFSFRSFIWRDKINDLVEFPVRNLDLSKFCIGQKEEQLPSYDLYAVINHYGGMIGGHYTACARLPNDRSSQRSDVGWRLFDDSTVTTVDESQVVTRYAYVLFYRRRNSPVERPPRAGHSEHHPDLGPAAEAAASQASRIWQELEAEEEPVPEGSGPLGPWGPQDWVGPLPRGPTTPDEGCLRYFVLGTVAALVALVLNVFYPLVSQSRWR
# Outline: (§1)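 The table lists average log2 ratios of fragment over vehicle, from an unpaired t-test on global-median-normalised Spectronaut label-free quantities. Proteins with ≥2 unique peptides were used. Samples were HEK293T lysate (495 µg) treated in triplicate with fragment at 200 µM or vehicle for 3 h, then with Biotin-Ahx-Ub-VS (0.5 µM final) for 1 h, with labelled DUBs NeutrAvidin-enriched and run by diaPASEF LC-MS/MS.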
# [2] = molecular target: T2, USP22 (UniProt Q9UPT9)
# T2 sequence (whole entry): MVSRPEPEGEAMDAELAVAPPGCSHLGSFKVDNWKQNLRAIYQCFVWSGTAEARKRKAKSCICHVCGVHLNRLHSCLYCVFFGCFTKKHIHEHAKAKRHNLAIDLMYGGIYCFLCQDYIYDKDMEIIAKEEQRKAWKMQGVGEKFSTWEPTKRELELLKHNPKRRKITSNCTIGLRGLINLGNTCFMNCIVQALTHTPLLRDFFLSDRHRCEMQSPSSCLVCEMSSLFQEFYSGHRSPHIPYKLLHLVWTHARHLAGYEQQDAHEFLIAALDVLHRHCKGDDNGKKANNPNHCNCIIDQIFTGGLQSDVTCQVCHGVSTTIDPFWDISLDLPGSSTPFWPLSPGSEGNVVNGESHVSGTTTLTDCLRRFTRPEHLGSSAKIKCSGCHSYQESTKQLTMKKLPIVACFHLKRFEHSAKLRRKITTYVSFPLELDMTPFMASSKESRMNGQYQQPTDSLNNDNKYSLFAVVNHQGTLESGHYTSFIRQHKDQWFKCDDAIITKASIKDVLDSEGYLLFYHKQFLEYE
# Outline: as §1
# [3] = molecular target: USP24 (UniProt Q9UPU5)
# Chain of USP24 (Q9UPU5 whole entry): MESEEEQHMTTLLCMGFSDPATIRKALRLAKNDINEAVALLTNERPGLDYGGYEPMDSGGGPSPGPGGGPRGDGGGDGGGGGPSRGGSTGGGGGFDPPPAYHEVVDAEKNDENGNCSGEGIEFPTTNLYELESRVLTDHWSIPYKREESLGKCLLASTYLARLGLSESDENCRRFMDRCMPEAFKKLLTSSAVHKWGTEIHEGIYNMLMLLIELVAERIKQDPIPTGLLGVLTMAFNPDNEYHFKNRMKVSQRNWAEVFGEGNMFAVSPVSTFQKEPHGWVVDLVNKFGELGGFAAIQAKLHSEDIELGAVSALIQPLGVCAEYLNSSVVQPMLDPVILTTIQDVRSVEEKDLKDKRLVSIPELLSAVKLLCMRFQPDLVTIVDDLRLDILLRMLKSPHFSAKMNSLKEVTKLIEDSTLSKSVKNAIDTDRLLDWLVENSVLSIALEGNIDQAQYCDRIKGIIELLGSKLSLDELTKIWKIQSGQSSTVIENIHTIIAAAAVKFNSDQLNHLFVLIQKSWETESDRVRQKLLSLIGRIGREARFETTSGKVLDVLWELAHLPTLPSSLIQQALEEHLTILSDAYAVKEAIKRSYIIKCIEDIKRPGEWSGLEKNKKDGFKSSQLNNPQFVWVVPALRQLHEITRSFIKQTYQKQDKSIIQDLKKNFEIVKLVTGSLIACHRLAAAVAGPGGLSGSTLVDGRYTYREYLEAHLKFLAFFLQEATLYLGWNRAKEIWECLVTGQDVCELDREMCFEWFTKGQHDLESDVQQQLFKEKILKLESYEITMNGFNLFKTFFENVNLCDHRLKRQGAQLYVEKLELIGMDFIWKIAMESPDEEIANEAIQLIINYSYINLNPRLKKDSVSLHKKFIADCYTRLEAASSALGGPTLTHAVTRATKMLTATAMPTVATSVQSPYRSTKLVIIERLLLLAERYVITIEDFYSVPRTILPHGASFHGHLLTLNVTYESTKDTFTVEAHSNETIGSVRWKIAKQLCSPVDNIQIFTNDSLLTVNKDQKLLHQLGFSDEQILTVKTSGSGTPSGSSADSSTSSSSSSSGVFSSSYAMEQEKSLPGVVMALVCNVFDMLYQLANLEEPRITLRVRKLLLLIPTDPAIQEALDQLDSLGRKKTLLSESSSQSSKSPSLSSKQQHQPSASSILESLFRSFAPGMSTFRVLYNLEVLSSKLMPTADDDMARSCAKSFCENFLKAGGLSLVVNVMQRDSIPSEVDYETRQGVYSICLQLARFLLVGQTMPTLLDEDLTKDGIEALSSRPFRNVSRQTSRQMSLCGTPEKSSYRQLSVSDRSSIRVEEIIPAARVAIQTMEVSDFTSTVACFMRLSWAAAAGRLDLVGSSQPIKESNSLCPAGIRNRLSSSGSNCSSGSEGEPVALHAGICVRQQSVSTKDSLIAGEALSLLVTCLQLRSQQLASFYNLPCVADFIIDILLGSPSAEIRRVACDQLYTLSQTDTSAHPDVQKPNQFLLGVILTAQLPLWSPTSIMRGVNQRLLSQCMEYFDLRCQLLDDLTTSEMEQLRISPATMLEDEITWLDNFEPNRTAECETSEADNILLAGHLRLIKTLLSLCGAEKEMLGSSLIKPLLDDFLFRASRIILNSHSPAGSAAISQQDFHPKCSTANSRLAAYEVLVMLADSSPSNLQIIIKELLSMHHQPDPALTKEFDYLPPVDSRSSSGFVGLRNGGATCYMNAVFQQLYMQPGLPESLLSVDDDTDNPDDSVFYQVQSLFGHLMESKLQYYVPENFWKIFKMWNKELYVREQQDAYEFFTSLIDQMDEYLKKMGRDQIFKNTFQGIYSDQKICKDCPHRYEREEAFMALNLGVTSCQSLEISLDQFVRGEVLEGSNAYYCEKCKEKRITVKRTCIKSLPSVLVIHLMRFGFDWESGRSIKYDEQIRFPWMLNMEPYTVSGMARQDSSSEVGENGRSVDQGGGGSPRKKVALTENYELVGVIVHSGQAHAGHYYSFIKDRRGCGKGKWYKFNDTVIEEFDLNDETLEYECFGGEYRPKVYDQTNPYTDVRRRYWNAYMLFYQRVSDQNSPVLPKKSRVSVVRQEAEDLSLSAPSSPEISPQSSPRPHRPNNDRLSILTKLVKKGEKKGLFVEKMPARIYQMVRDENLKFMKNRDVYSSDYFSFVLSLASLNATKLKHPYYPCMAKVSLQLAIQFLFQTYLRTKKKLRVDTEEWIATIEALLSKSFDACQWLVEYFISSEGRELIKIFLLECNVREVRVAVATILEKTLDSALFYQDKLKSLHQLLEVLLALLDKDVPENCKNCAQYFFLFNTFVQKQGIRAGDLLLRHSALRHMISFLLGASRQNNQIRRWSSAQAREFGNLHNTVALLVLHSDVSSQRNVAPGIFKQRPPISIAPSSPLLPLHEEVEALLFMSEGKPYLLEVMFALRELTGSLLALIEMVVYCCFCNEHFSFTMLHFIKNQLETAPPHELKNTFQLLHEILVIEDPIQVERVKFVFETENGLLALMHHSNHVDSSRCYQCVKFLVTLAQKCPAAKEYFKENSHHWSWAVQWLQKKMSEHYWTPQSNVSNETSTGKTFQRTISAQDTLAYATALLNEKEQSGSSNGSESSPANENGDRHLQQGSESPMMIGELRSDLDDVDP
# Outline: as §1
# [4] = molecular target: T3, USP25 (UniProt Q9UHP3)
# T3 sequence (whole entry): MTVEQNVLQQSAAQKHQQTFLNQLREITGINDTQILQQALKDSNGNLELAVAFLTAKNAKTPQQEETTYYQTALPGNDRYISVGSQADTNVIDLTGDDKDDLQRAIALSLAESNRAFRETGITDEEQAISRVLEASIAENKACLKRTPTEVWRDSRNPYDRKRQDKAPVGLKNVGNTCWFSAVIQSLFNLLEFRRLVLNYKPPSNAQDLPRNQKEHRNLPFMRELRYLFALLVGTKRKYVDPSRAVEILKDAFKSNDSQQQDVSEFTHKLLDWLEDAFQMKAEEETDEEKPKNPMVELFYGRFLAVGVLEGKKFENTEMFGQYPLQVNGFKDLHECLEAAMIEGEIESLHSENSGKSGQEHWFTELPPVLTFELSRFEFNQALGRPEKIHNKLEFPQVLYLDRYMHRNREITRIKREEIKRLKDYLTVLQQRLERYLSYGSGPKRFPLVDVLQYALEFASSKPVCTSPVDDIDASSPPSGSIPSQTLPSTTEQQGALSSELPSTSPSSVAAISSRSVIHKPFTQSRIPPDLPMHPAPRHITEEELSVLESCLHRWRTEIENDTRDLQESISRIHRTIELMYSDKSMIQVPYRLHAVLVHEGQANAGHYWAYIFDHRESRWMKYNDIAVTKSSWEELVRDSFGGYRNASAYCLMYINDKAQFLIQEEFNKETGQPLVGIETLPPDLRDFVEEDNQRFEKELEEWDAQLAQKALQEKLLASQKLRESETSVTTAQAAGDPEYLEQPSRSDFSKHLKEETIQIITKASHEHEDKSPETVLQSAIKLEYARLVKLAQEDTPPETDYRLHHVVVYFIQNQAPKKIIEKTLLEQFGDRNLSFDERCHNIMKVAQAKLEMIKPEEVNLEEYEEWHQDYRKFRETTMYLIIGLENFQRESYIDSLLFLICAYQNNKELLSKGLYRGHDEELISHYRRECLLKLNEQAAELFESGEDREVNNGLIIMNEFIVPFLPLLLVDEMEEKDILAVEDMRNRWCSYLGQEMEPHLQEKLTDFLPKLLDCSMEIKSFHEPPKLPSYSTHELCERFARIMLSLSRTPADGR
# Outline: as §1
# [5] = molecular target: T4, USP28 (UniProt Q96RU2)
# T4 sequence (whole entry): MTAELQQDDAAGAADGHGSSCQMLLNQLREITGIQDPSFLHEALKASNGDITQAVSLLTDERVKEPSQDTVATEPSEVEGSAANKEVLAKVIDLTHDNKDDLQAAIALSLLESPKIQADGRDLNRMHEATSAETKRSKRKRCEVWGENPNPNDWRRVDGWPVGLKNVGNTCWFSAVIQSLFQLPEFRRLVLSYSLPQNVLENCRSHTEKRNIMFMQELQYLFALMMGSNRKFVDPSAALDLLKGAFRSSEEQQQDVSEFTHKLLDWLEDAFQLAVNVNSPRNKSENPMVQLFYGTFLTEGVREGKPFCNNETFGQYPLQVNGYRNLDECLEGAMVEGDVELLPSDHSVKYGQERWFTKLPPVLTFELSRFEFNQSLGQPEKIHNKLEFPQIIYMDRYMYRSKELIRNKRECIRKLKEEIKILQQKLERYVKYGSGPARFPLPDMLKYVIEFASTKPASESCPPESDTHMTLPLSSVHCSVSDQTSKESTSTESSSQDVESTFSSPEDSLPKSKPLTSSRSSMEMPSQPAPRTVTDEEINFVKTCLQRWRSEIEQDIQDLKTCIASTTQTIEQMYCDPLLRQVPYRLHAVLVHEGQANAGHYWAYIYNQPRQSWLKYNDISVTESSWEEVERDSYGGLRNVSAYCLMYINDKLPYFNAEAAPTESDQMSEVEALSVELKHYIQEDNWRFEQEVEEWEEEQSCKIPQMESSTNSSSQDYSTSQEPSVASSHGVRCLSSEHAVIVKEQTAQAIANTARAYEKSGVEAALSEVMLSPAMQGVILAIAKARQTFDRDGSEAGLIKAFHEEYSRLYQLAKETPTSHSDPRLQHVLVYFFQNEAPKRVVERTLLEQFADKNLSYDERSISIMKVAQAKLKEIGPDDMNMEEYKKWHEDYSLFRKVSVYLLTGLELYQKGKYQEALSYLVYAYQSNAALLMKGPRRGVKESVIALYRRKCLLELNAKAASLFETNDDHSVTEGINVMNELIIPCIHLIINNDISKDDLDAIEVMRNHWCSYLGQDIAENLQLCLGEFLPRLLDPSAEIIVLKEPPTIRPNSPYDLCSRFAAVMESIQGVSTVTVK
# Outline: as §1
structure (smiles),measurement,setting,value
CC1Cc2ccccc2N1C(=O)CCl (stereo not given),log2 ratio of Biotin-Ahx-Ub-VS probe labelling,[1],-0.643
same,log2 ratio of Biotin-Ahx-Ub-VS probe labelling,[2],-0.161
same,log2 ratio of Biotin-Ahx-Ub-VS probe labelling,[3],-1.61 (active)
same,log2 ratio of Biotin-Ahx-Ub-VS probe labelling,[4],-0.876
same,log2 ratio of Biotin-Ahx-Ub-VS probe labelling,[5],-0.929
